In PubChem BioAssay AID1159580 (chemical genetic matrix, 2015):
Several values for one entry are separate records, joined by “and”; a condition that tells them apart may be missing. Identical values can stand only once. The whole screen tested about 5,500 compounds, of which about 2,000 (36%) were called active. Not shown: some 18% with an inconclusive outcome. No stated cut-off is given here; in the data, active means normalized growth mostly below about 0.91 (no sharp cut-off); inconclusive means no clear call, values can overlap the other calls; inactive means mostly above about 0.92. This is one part of the list.

Assay: chemical genetic growth profiling, strain panel (AID 1159580);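 further: tested at 20 µM; growth read once vehicle control cultures reached saturation at 30 °C; 1 = growth at the plate median or of vehicle wells; lower values mean less growth of the strain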
Details: S. cerevisiae deletion strains, growth OD

Measured: normalized growth

CC1=CC(=O)C2C(C)(C)CCC[C@]2(C)[C@@]1(O)CCc1ccoc1 (some centres not stated)
active: locus YDR137W, strain rgp1, active compounds read low 0.825 | locus YDR392W, strain spt3, active compounds read low 0.628 | locus YLR262C, strain YPT6 (second series), active compounds read low 0.835 | locus YNL071W, strain lat1, active compounds read low 0.902
inactive: locus YAL021C, strain ccr4, active compounds read low 0.986 | locus YAL026C, strain drs2, active compounds read low 1 | locus YAL030W, strain snc1, active compounds read low 0.984 | locus YBL061C, strain skt5, active compounds read low 1.02 | locus YBR009C, strain hhf1, active compounds read low 0.999 | locus YBR021W, strain FUR4, active compounds read low 1.04 | locus YBR023C, strain chs3, active compounds read low 0.982 | locus YBR171W, strain sec66, active compounds read low 0.984 | locus YBR229C, strain ROT2, active compounds read low 1.01 | locus YBR231C, strain swc5, active compounds read low 1.03 | locus YBR279W, strain paf1, active compounds read low 0.975 | locus YCL011C, strain gbp2, active compounds read low 0.996 | locus YCL016C, strain dcc1, active compounds read low 0.989 | locus YCL029C, strain bik1, active compounds read low 0.997 | locus YCL061C, strain MRC1, active compounds read low 1 | locus YCL069W, strain vba3, active compounds read low 1.01 | locus YCR088W, strain abp1, active compounds read low 0.992 | locus YDL005C, strain med2, active compounds read low 0.988 | locus YDL035C, strain GPR1, active compounds read low 1.03 | locus YDL040C, strain nat1, active compounds read low 0.998 | locus YDL074C, strain BRE1, active compounds read low 0.995 | locus YDL101C, strain DUN1, active compounds read low 0.998 | locus YDL185W, strain tfp1, active compounds read low 0.955 | locus YDL192W, strain arf1, active compounds read low 0.998 | locus YDR001C, strain nth1, active compounds read low 1.01 | locus YDR069C, strain doa4, active compounds read low 0.994 | locus YDR101C, strain arx1, active compounds read low 1.01 | locus YDR150W, strain NUM1, active compounds read low 0.988 | locus YDR159W, strain sac3, active compounds read low 1.02 | locus YDR162C, strain NBP2, active compounds read low 1 | locus YDR195W, strain ref2 1.08 | locus YDR297W, strain sur2, active compounds read low 0.991 | locus YDR318W, strain mcm21, active compounds read low 0.997 | locus YDR334W, strain swr1, active compounds read low 1.01 | locus YDR335W, strain msn5, active compounds read low 0.958 | locus YDR388W, active compounds read low 0.999 | locus YDR502C, strain sam2, active compounds read low 0.98 | locus YEL003W, strain gim4, active compounds read low 1.02 | locus YEL037C, strain rad23, active compounds read low 1 | locus YEL061C, strain CIN8 (second series), active compounds read low 0.995 | locus YEL061C, strain CIN8, active compounds read low 1 | locus YER015W, strain faa2, active compounds read low 0.99 | locus YER016W, strain bim1, active compounds read low 0.994 | locus YER110C, active compounds read low 0.987 | locus YER111C, strain swi4, active compounds read low 0.999 | locus YER155C, strain BEM2 (second series), active compounds read low 1.03 | locus YER155C, strain BEM2, active compounds read low 0.989 | locus YER167W, strain BCK2, active compounds read low 0.989 | locus YFR010W, strain ubp6, active compounds read low 1.04 | locus YGL078C, strain dbp3, active compounds read low 0.966 | locus YGL086W, strain mad1, active compounds read low 0.995 | locus YGL167C, strain pmr1, active compounds read low 0.987 | locus YGL173C, strain kem1, active compounds read low 1.01 | locus YGL227W, strain vid30, active compounds read low 0.991 | locus YGL240W, strain doc1, active compounds read low 1.01 | locus YGL248W, strain PDE1, active compounds read low 1.03 | locus YGL253W, strain hxk2, active compounds read low 1.03 | locus YGR078C, strain PAC10, active compounds read low 1.01 | locus YGR135W, strain pre9, active compounds read low 0.941 | locus YGR252W, strain gcn5, active compounds read low 1.08 | locus YHR013C, strain ard1, active compounds read low 0.98 | locus YHR027C, strain rpn1, active compounds read low 0.99 | locus YHR030C, strain SLT2, active compounds read low 1.05 | locus YHR079C, strain IRE1 (second series), active compounds read low 0.972 | locus YHR079C, strain IRE1, active compounds read low 1.04 | locus YHR094C, strain hxt1, active compounds read low 0.973 | locus YHR129C, strain ARP1, active compounds read low 0.989 | locus YHR142W, strain chs7, active compounds read low 0.96 | locus YHR200W, strain rpn10, active compounds read low 1 | locus YIL066C, strain RNR3, active compounds read low 0.998 | locus YIL073C, strain SPO22, active compounds read low 1.02 | locus YIL125W, strain kgd1, active compounds read low 0.98 | locus YIR030C, strain dcg1, active compounds read low 0.976 | locus YJL092W, strain hpr5, active compounds read low 1 | locus YJL095W, strain BCK1 (second series), active compounds read low 0.995 | locus YJL095W, strain BCK1, active compounds read low 1.02 and 1.03 | locus YJL115W, strain asf1, active compounds read low 0.982 | locus YJL129C, strain trk1, active compounds read low 0.945 | locus YJL134W, strain LCB3, active compounds read low 0.99 | locus YJL154C, strain vps35, active compounds read low 1 | locus YJL164C, strain tpk1, active compounds read low 0.955 | locus YJL166W, strain qcr8, active compounds read low 0.995 | locus YJL168C, strain set2, active compounds read low 0.983 | locus YJL187C, strain SWE1 (second series), active compounds read low 1 | locus YJL187C, strain SWE1, active compounds read low 0.992 | locus YJR043C, strain POL32, active compounds read low 1.08 | locus YJR066W, strain TOR1, active compounds read low 0.973 | locus YJR075W, strain HOC1, active compounds read low 0.994 | locus YKL009W, strain mrt4, active compounds read low 0.981 | locus YKL068W, active compounds read low 0.968 | locus YKL085W, strain MDH1 (second series), active compounds read low 0.974 | locus YKL085W, strain MDH1, active compounds read low 0.974 | locus YKL160W, strain elf1, active compounds read low 0.975 | locus YKL190W, strain CNB1, active compounds read low 0.986 | locus YKR001C, strain vps1, active compounds read low 1.04 | locus YKR026C, strain gcn3, active compounds read low 1 | locus YKR091W, strain srl3, active compounds read low 0.991 | locus YLL001W, strain dnm1, active compounds read low 0.964 | locus YLL026W, active compounds read low 0.994 | locus YLL041C, strain sdh2, active compounds read low 0.999 | locus YLR027C, strain aat2, active compounds read low 0.984 | locus YLR039C, strain RIC1, active compounds read low 1 | locus YLR058C, strain SHM2, active compounds read low 1.02 | locus YLR102C, strain apc9, active compounds read low 0.979 | locus YLR113W, strain HOG1, active compounds read low 1.02 | locus YLR221C, strain rsa3, active compounds read low 1.02 | locus YLR258W, strain gsy2, active compounds read low 0.996 | locus YLR268W, strain sec22, active compounds read low 1 | locus YLR320W, strain mms22, active compounds read low 1 | locus YLR342W, strain FKS1, active compounds read low 0.99 | locus YLR357W, strain rsc2, active compounds read low 1.04 | locus YLR370C, strain arc18, active compounds read low 0.996 | locus YLR371W, strain rom2, active compounds read low 0.983 | locus YLR384C, strain iki3, active compounds read low 0.982 | locus YLR418C, strain cdc73, active compounds read low 0.995 | locus YML016C, strain PPZ1, active compounds read low 0.998 | locus YML032C, strain rad52, active compounds read low 0.983 | locus YML120C, strain ndi1, active compounds read low 0.954 | locus YML124C, strain tub3, active compounds read low 0.993 | locus YMR058W, strain fet3, active compounds read low 1 | locus YMR078C, strain ctf18, active compounds read low 0.974 | locus YMR125W, strain sto1, active compounds read low 0.959 | locus YMR129W, active compounds read low 0.981 | locus YMR205C, strain PFK2, active compounds read low 0.922 | locus YMR223W, strain ubp8, active compounds read low 0.972 | locus YMR231W, strain pep5, active compounds read low 0.998 | locus YMR307W, strain GAS1, active compounds read low 1.13 | locus YNL067W, strain RPL9B, active compounds read low 1 | locus YNL183C, strain NPR1, active compounds read low 0.975 | locus YNL209W, strain ssb2, active compounds read low 0.987 | locus YNL233W, strain BNI4, active compounds read low 1.03 | locus YNL248C, strain rpa49, active compounds read low 0.998 | locus YNL250W, strain rad50, active compounds read low 0.927 | locus YNL271C, strain bni1, active compounds read low 0.955 | locus YNL298W, strain CLA4, active compounds read low 0.996 | locus YNL307C, strain MCK1, active compounds read low 0.986 | locus YNL322C, strain KRE1 (second series), active compounds read low 0.998 | locus YNR049C, strain mso1, active compounds read low 1 | locus YNR052C, strain pop2, active compounds read low 0.979 | locus YOL006C, strain TOP1, active compounds read low 1.15 | locus YOL012C, strain htz1 1.06 | locus YOL147C, strain pex11, active compounds read low 0.976 | locus YOR001W, strain rrp6, active compounds read low 1.06 | locus YOR061W, strain CKA2, active compounds read low 0.993 | locus YOR069W, strain VPS5, active compounds read low 0.99 | locus YOR070C, strain gyp1, active compounds read low 0.99 | locus YOR080W, strain dia2, active compounds read low 1 | locus YOR083W, strain WHI5, active compounds read low 1.01 | locus YOR106W, strain vam3, active compounds read low 1 | locus YOR136W, strain idh2, active compounds read low 0.986 | locus YOR144C, strain elg1, active compounds read low 0.986 | locus YOR184W, strain ser1, active compounds read low 1.01 | locus YOR231W, strain MKK1, active compounds read low 1.03 | locus YOR265W, strain rbl2, active compounds read low 1.02 | locus YOR270C, strain vph1, active compounds read low 0.862 | locus YOR290C, strain snf2, active compounds read low 0.959 | locus YOR316C, strain cot1, active compounds read low 0.993 | locus YPL051W, strain arl3, active compounds read low 0.959 | locus YPL078C, strain atp4, active compounds read low 0.966 | locus YPL106C, strain sse1, active compounds read low 1.02 | locus YPL240C, strain hsp82, active compounds read low 1 | locus YPL241C, strain CIN2, active compounds read low 0.985 | locus YPL256C, strain CLN2, active compounds read low 1.01 | locus YPR119W, strain clb2, active compounds read low 0.969 | locus YPR141C, strain kar3, active compounds read low 0.962 | locus YPR163C, strain tif3, active compounds read low 0.977 | locus YPR167C, strain met16, active compounds read low 0.972 | strain wtn01, active compounds read low 1.01
